Laboratory results: PubChem BioAssay (EPA / NIEHS)
Records with an inconclusive call do not appear. Calls of active or inactive are those of the source. How the source made its calls: active means hit-call score of the fitted dose curve at least 0.9, where 1 is the maximum; inconclusive means response in the unintended direction; inactive means score below 0.9.

The molecules below were run on alkyl and aryl transferase (GSTA2), GSTA2 (gene 2939) (assay: CLD_GSTA2_6hr: CellzDirect (CLD) Gene Expression Assay for alkyl and aryl transferase (GSTA2) at 6 hours (AID 2283666)).
Procedure: CLD_6hr is a cell-based, multiplexed-readout assay that uses hepatocyte, a human liver primary cell, with measurements taken at 6 hours after chemical dosing in a 96-well plate.CLD_GSTA2_6hr is one of 16 assay component(s) measured or calculated from the CLD_6hr assay. It is designed to make measurements of mRNA induction, a form of inducible reporter, as detected with chemiluminescence signals by Quantitative Nuclease Protection Assay (qNPA) technology.Data from the assay component CLD_GSTA2_6hr was analyzed at the endpoint, CLD_GSTA2_6hr, in the positive analysis fitting direction relative to DMSO as the negative control and baseline of activity. Using a type of inducible reporter, gain-of-signal activity can be used to understand changes in the reporter gene as they relate to the gene GSTA2. Furthermore, this assay endpoint can be referred to as a primary readout. To generalize the intended target to other relatable targets, this assay endpoint is annotated to the transferase intended target family, where subfamily is alkyl and aryl transferase.
Human hepatocyte cultures were treated daily for two consecutive days with fresh dosing solutions containing appropriate concentrations of the 320 ToxCast chemicals (chemical identities were blinded to CellzDirect and other ToxCast collaborators), vehicle control (0.2% DMSO), and positive control inducers as summarized in Table 1. Due to the large number of treatment groups and chemicals examined, the ToxCast chemicals were divided into two groups (spanning two independent cultures of hepatocytes from separate donor preparations (Hu778: ToxCast plates 1 and 2; Hu776: ToxCast plates 3 and 4). Each preparation of human hepatocyte cultures was treated with respective vehicle control, medium only control, set of six positive controls/reference chemicals for the five hepatic receptor pathways, and a subset of eight of the ToxCast chemicals (indoxacarb, pyrithiobac-sodium, norflurazon, cyhalofop-butyl, methomyl, thiram, acetochlor, and propiconazole). These replicate data, coupled with internal replicates designed within the blinded ToxCast chemical library, provided additional data to evaluate interindividual differences between hepatocyte preparations and their potential impact on chemical profiles.Cell morphology and integrity were evaluated using phase-contrast microscopy as an indicator of hepatocyte cell health (Tyson & Green, 1987). Cultures for each treatment group (i.e., media, vehicle [0.2% DMSO], positive control inducers [multiple concentrations], and the ToxCast chemicals [multiple concentrations]) were observed and cell morphology was assessed relative to vehicle control cultures at each harvest time point (0, 6, 24, or 48 h). […] Images were evaluated at the conclusion of the study to assess changes in cell integrity and account for the effects of chemical exposure on uncharacteristic changes in concentration-dependent gene expression profiles. The results from these determinations of apparent cytotoxicity were annotated (yes/no) alongside the corresponding qNPA data for reference.At the conclusion of each treatment period, hepatocyte cultures (96-well) were washed with 1 volume of HBSS, lysed by addition of 25 ul ArrayPlate lysis buffer (HTG, Tucson, AZ), and 70 ul/well of Denaturation Oil, denatured by incubation at 95C for 10 min, and frozen at approximately -70C until analysis by nuclease protection assay (qNPA) (Roberts et al., 2007). For qNPA analysis, cell lysates were thawed at 50C for approximately 30 min, qNPA probes were added, and samples were incubated at 95C for 10 min to begin the detection process by denaturing the target RNA, dissociating the duplexes and secondary structure hybridization. At the conclusion of the hybridization period, S1 nuclease reagent was added to each sample to digest all nonprotected nucleotides at 50C for 60-90 min. […]

SMILES | outcome
N#Cc1nn(-c2c(Cl)cc(C(F)(F)F)cc2Cl)c(N)c1S(=O)C(F)(F)F (stereo not drawn) | inactive
C=CCC1=C(C)C(OC(=O)C2C(C=C(C)C)C2(C)C)CC1=O (stereo not drawn) | inactive
CN(C)C(=S)SSC(=S)N(C)C | inactive
CC(Oc1ccc(Cl)cc1Cl)C(=O)O (stereo not drawn) | inactive
Oc1ccccc1-c1ccccc1 | inactive
CCNc1nc(Cl)nc(NC(C)C)n1 | inactive
Cc1c(F)c(F)c(COC(=O)C2C(/C=C(\Cl)C(F)(F)F)C2(C)C)c(F)c1F (stereo not drawn) | inactive
CC(C)(C)c1ccc(CSc2cnn(C(C)(C)C)c(=O)c2Cl)cc1 | inactive
C#CCOS(=O)OC1CCCCC1Oc1ccc(C(C)(C)C)cc1 (stereo not drawn) | inactive
COC(=O)C=C(C)OP(=O)(OC)OC | inactive
Cc1ccc(-c2c(Cl)nc(C#N)n2S(=O)(=O)N(C)C)cc1 | inactive
CC(C)Oc1cc(-n2nc(C(C)(C)C)oc2=O)c(Cl)cc1Cl | inactive
Cc1cc(Cl)ccc1OCC(=O)O | inactive
CCCCNC(=O)n1c(NC(=O)OC)nc2ccccc21 | inactive
COc1nc(NC(C)C)nc(NC(C)C)n1 | inactive
COc1nc(C)nc(NC(=O)NS(=O)(=O)c2ccccc2CCC(F)(F)F)n1 | inactive
C=CCC1=C(C)[C@@H](OC(=O)[C@@H]2[C@@H](C=C(C)C)C2(C)C)CC1=O | inactive

SMILES | outcome
O=C(O)c1nc(Cl)ccc1Cl | inactive
COC(=O)C(C)Oc1ccc(Oc2ccc(Cl)cc2Cl)cc1 (stereo not drawn) | inactive
CCCCNC(=O)OCC#CI | inactive
O=C(O)COc1nc(Cl)c(Cl)cc1Cl | inactive
CCON=C(CC)C1=C(O)CC(c2c(C)cc(C)cc2C)CC1=O (stereo not drawn) | inactive
CCOC(=O)CC(SP(=S)(OC)OC)C(=O)OCC (stereo not drawn) | inactive
CO/C=C(/C(=O)OC)c1ccccc1Oc1cc(Oc2ccccc2C#N)ncn1 | inactive
COc1nc(C)nc(NC(=O)NS(=O)(=O)c2ccccc2Cl)n1 | inactive
CCOc1cc(Oc2ccc(C(F)(F)F)cc2Cl)ccc1[N+](=O)[O-] | inactive
O=C(Nc1ccccc1)Nc1ccnc(Cl)c1 | inactive
COP(N)(=O)SC (stereo not drawn) | inactive
N#Cc1cc(Br)c(O)c(Br)c1 | inactive
CNC(=O)ON=CC(C)(C)SC | inactive
CCOP(=S)(OCC)SCn1c(=O)oc2cc(Cl)ccc21 | inactive
CCc1nn(C)c(C(=O)NCc2ccc(C(C)(C)C)cc2)c1Cl | inactive
COC(=O)N(OC)c1ccccc1COc1ccn(-c2ccc(Cl)cc2)n1 | inactive
